From PubChem BioAssay AID1825 (The Scripps Research Institute Molecular Screening Center, 2009)
Out of some 290,000 compounds screened, about 2,300 (0.79%) were called active. No stated cut-off is given here; in the data, active means inhibition above about 22%; inactive means the rest. The list comes from a sample in which actives are over-represented; it also holds similar structures and randomly drawn compounds.

Test: IEC-6 cell viability reduction – luminescence, cytotoxicity control for KLF5 inhibitor project, primary screen (AID 1825);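 further: 0% = plate median of test compound wells and 100% = cytotoxic reference compound wells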
Conditions: IEC-6 cytotoxicity, at 5 µM, hits give high values

SMILES	inhibition
O=c1c2c(-c3ccccc3)ccnc2[nH]n1-c1ccccc1	-0.7% (inactive)
Cc1cc2c(cc1S(=O)(=O)CCC(=O)NCc1ccccc1)OCC(=O)N2	11% (inactive)
Cc1[nH]c2ccc(C(=O)N3CCN(C)CC3)cc2c1C	0.4% (inactive)
Cc1nc2ccccc2n1CC(O)c1ccccc1 (stereo not drawn)	0% (inactive)
Cc1ccc(Cl)cc1NC(=O)C1CCCN(c2cnccn2)C1 (stereo not drawn)	-2.8% (inactive)
Cc1cccc(NC(=O)c2nc(S(=O)(=O)Cc3ccccc3)ncc2Cl)c1	88.2% (active)
Cc1ccc(S(=O)(=O)C2(S(=O)(=O)c3ccc(C)cc3)CCCC2)cc1	45.6% (active)
Cc1ccc2cc(C)c(N3CCN(c4ccc(F)cc4)CC3)nc2c1	-5.5% (inactive)
Cc1ccc(N2C(=O)C(Cc3ccccc3)NC2=S)cc1 (stereo not drawn)	24.6% (active)
COc1ccccc1/C=N\Nc1cc(C)nc(-n2nc(C)cc2C)n1	-10.1% (inactive)
CCCCNc1nc2c(c(=O)n(C)c(=O)n2C)n1Cc1cccc(OC)c1	25.1% (active)
CSc1nc(N(C)NC(=O)c2cccc(C)c2)c2ccccc2n1	94.6% (active)
COc1ccc(/C=N/N(C)C2=NS(=O)(=O)c3ccccc32)cc1OC	-2.2% (inactive)
Cc1ccc(CS(=O)(=O)c2ncc(Cl)c(C(=O)Nc3nnc(C)s3)n2)cc1	83.7% (active)
COc1cc(C(=O)NN(CCC#N)C2=NS(=O)(=O)c3ccccc32)cc(OC)c1OC	-4.2% (inactive)
C/C(=N\NC(=O)c1ccoc1C)c1ccccc1O	98.7% (active)
COc1ccc(-c2csc(NC3OC(=O)c4ccccc43)n2)cc1 (stereo not drawn)	18.7% (inactive)
COc1ccc2[nH]cc(/C=C(/C#N)S(=O)(=O)c3ccccc3)c2c1	-0.2% (inactive)
O=C(CN1C(=O)C2C3C=CC(C3)C2C1=O)NCCc1ccccc1Cl (stereo not drawn)	-1.9% (inactive)
CC(C)c1ccc(Cc2nnc(NCCCO)[nH]c2=O)cc1	3.6% (inactive)
Cc1cc(N/N=C\c2ccc(Br)cc2)nc(-n2nc(C)cc2C)n1	-0.5% (inactive)

SMILES	inhibition
Cn1cc(CNC(=O)c2ccc(OC3CCN(Cc4ccccn4)CC3)cc2)cn1	5.4% (inactive)
COc1cc(N=Cc2c(O)c3ccccc3oc2=O)c(OC)cc1Cl	2.7% (inactive)
CC(C)c1nc2ccc(C(=O)O)cc2[nH]1	-6% (inactive)
COc1ccc(N2CCN(S(=O)(=O)c3ccc4c(c3)NC(=O)C(C)C(=O)N4)CC2)cc1 (stereo not drawn)	1% (inactive)
COc1ccc(C2=Nc3cc(C)ccc3OC2)cc1	-0.6% (inactive)
CCc1ccc(OCC2c3cc(OC)c(OC)cc3CCN2C(C)=O)cc1 (stereo not drawn)	9% (inactive)
Cc1ccccc1NCC(=O)N/N=C\c1ccc([N+](=O)[O-])s1	-4.9% (inactive)
C[C@@H]1C[C@@H]2O[C@H]2/C=C\C=C\C(=O)Cc2c(Cl)c(O)cc(O)c2C(=O)O1	44.5% (active)
CCOc1ccccc1N1CCN(C(=O)c2ccc3[nH]c(C)c(C)c3c2)CC1	36.2% (active)
O=C(COC(=O)c1cccs1)Nc1ccccc1Cl	-3.8% (inactive)
O=C(N=C1SC2CS(=O)(=O)CC2N1c1cc(Cl)ccc1Cl)C1CC1 (stereo not drawn)	-6.4% (inactive)
CCN1/C(=C\c2ccc3ccccc3[n+]2CC)Sc2cc(C)ccc21	54.6% (active)
O=C(Nc1cccc2cccnc12)c1cccc(Cl)c1	7.6% (inactive)
CC(=O)Nc1c2c(nn1-c1cccc(C)c1)CSC2	2.5% (inactive)
Cc1ccc(Nc2c3c(nc4ccccc24)CCC3)cc1	7.5% (inactive)
CCn1c(SCC(=O)NC2=NCCS2)nnc1C(C)NC(=O)c1ccccc1F (stereo not drawn)	0.1% (inactive)
O=C(Nn1cnnc1)c1cc(Cl)ccc1Cl	1.3% (inactive)
COc1ccccc1NC(=O)CN(c1ccccc1OC)S(=O)(=O)c1ccccc1	-4.1% (inactive)
Cc1cccc(CS(=O)(=O)c2ncc(Cl)c(C(=O)Nc3ccc(F)cc3)n2)c1	77.4% (active)
CCOC(=O)c1cc(-c2nnc(-c3cc(OC)c(OC)c(OC)c3)o2)c(C)nc1C	-3.1% (inactive)
COc1ccccc1-c1nnc(NC(=O)c2ccc3ncsc3c2)o1	22.8% (active)

SMILES	inhibition
Cc1cccc(NC(=O)c2ccc(S(=O)(=O)N(C)CC3CCCO3)cc2)c1C (stereo not drawn)	-2.6% (inactive)
Cc1ccc(OCC(=O)Nc2ccc(N3CCN(C(=O)c4ccco4)CC3)cc2)c(C)c1	-14.8% (inactive)
CN(CCc1ccccn1)C1CCCN(S(=O)(=O)c2ccccc2Cl)C1 (stereo not drawn)	5.5% (inactive)
CCCc1c(C(=O)N/N=C(\C)CCc2ccc(OC)cc2)nnn1-c1nonc1N	1.1% (inactive)
CC1(C)Cc2cccc(OCC(=O)N3CCN(c4ccc([N+](=O)[O-])cc4)CC3)c2O1	4.2% (inactive)
CC(=O)Nc1c2c(nn1-c1ccc(C)cc1C)CS(=O)C2 (stereo not drawn)	-0.7% (inactive)
Cc1cnc(NC(=O)c2ccc(Cl)nc2)s1	-6.8% (inactive)
NS(=O)(=O)c1cccc(NC(=O)CSc2nc3ccccc3n2-c2ccccc2)c1	-1.5% (inactive)
O=C(N/N=C/c1c[nH]c2ccccc12)c1cc2ccccc2o1	12.6% (inactive)
CC1CCCN(S(=O)(=O)c2ccc(-c3ccc(=O)[nH]n3)o2)C1 (stereo not drawn)	2.6% (inactive)
CC1C(=O)Nc2ccc(S(=O)(=O)N3CCN(c4ccccc4F)CC3)cc2NC1=O (stereo not drawn)	1.5% (inactive)
Cc1ccc(C)c(NC(=O)C2Cc3ccccc3CN2C(=O)OCc2ccccc2)c1 (stereo not drawn)	-6.3% (inactive)
CN1C(=O)c2ccc(C(=O)Nc3ccc(Br)cn3)cc2C1=O	5.5% (inactive)
O=C(COC(=O)c1ccc(F)cc1)Nc1nc2ccc([N+](=O)[O-])cc2s1	-0.2% (inactive)
CC1(C)CC(N2CCN(C(c3ccccc3)c3ccccc3)CC2)=CC(=[N+]2CCCCC2)C1	30.6% (active)
CCN(C(=O)COC(=O)c1ccc(COc2ccc3c(C)cc(=O)oc3c2)cc1)C1CCS(=O)(=O)C1 (stereo not drawn)	-1.8% (inactive)
C/C(=N\NC(=O)Cc1ccc(Cl)cc1)c1ccccn1	-2.8% (inactive)
COc1cccc2sc(N(CCCN(C)C)C(=O)C(c3ccccc3)c3ccccc3)nc12	3.5% (inactive)
CCOc1ccccc1CNS(=O)(=O)c1cc(-c2cc(C)no2)ccc1C	2.7% (inactive)
Cc1ccc(-c2csc(NNC(=O)c3ccccc3)n2)cc1	-1.4% (inactive)
O=C1C(Cc2ccc(O)cc2)NC(=S)N1Cc1ccccc1 (stereo not drawn)	-3.3% (inactive)
